This is part of a sample that, as a whole, favours compounds with a hit. Of some 83,000 tested, about 20% had one in any assay.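 Negative percent growth values reflect cell death: -40 means 40% of the cells present at the start died, and -100 means all died.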 A number with no mark means an inactive call. Calls of active or inactive are those of the source. Rule for the calls: active = growth percent below 10; inactive = the rest.
Test system: MOLT-4 leukemia
Test: NCI-60 one-dose screen, 48 h (100 = growth as untreated, 0 = no growth, -100 = all killed)
Settings: 10 µM unless noted

Row | Compound | growth
1 | C=C(C)[C@@H]1CC[C@]2(C(=O)N3CCCNCC3)CC[C@]3(C)[C@H](CC[C@@H]4[C@@]5(C)CCC(=O)C(C)(C)[C@@H]5CC[C@]43C)[C@@H]12 | 63.3%
2 | CCCCC[C@H]1CC=C2C(=O)C(Cl)=C[C@@H]2CC=CCCCC(=O)O[C@@H](CCCCC)CC=C2C(=O)C(Cl)=C[C@@H]2CC=CCCCC(=O)O[C@@H](CCCCC)CC=C2C(=O)C(Cl)=C[C@@H]2CC=CCCCC(=O)O1 | 10.4% [8 µM]
3 | Cn1c(=O)c2c(ncn2CCC(=O)Nc2ccc(F)cc2)n(C)c1=O | 101%
4 | COc1ccc(-c2cc(-c3c(C)oc4cc5occc5c(OC)c4c3=O)nc(N)c2C#N)cc1OC | 30.9%
5 | COc1cc(NC(C)CN(CC(C)C)C(C)C)c2ncccc2c1 (centres undefined) | 96.6%
6 | COc1ccc(/C=C/C(=O)NCC(C)O)cc1 (centres undefined) | 109%
7 | Cc1cc(N(CCCNc2ccnc3cc(Cl)ccc23)Cc2ccco2)nc(Cl)n1 | 43.4%
8 | Cc1c(C)c2c(c(C)c1NC(=O)CCCCCCC(=O)O)CCC(C)(CCCC(C)CCCC(C)CCCC(C)C)O2 (centres undefined) | 76.7%
9 | CN(C)c1ccc(N=C2C=CC(=O)C=C2)cc1 | 51.3%
10 | Fc1ccc(NCc2nnc(-c3ccc(Cl)cc3)o2)cc1 | 49.6%
11 | COc1ccc(OCC(CO)N2CCN(c3ccccc3)CC2)cc1 (centres undefined) | 116%
12 | CCCCC(=O)OC1CCCCC1C (centres undefined) | 109%
13 | COc1ccc2c(c1)c(-c1nc(-c3cn(C)c4ncccc34)cs1)cn2CCN | 29.7%
14 | COc1ccc(CCN2C(=O)C(C)(C)SC2=S)cc1OC | 101%
15 | Cc1nnc2nc(N)[nH]n2c1=O | 74.7%
16 | COc1cccc(-c2nn(-c3ccccc3)cc2-c2ccnc(NCCNS(=O)(=O)c3cccc(F)c3)c2)c1 | 4.55% (active)
17 | Cc1cc(Cl)c2c(N(C)C)cccc2n1 | 97.6%
18 | COc1ccccc1-n1cnc(N)c1C(=O)c1cc(OC)c(OC)c(OC)c1 | 50.8%
19 | Cc1cc(N2CCCCC2)nc(N(CCNc2ccnc3cc(Cl)ccc23)Cc2ccco2)n1 | 0.376% (active)
20 | N#CC1=C(N)Oc2c(c(N)nn2-c2ccccc2)C1c1ccc(Cl)cc1Cl (centres undefined) | 88.3%

Row | Compound | growth
21 | COc1ccc(NC(=O)c2ccc3c(c2)nc(-c2cc4ccccc4[nH]c2=O)n3-c2cc(C(C)(C)C)[nH]n2)cc1 | 63.1%
22 | N#CC1=C(N)Oc2c(sc3c(F)cccc23)C1c1ccc(Cl)cc1 (centres undefined) | 8.38% (active)
23 | Cc1ccc(Cc2cnc(NC(=O)/C=C/c3cccc(C)c3)s2)cc1 | 16.7%
24 | Oc1cccc2oc(=S)[nH]c12 | 99.5%
25 | COc1cc(/C=C/c2cc(/C=C/c3ccc(O)c(OC)c3)n(-c3ccccc3)c(=O)n2)ccc1O | 31.5%
26 | NC(=O)NCC1CCCCC1 | 91.9%
27 | N#Cc1cnc2cc(OC[C@@H](O)CO)c(NC(=O)CC3CSSC3)cc2c1Nc1ccc(OCc2cccc(F)c2)c(Cl)c1 | -50.4% (active)
28 | CC(=O)OCCCCCCn1c2ccccc2c2c3c(c4c5ccccc5n(C)c4c21)C(=O)N(O)C3=O | 10.9%
29 | Cc1nn2c(-c3nc4cc(Cl)c(Cl)cc4[nH]3)c(-c3ccc(F)cc3)nc2s1 | 76.3%
30 | COc1ccc(-n2c(/C=C/c3ccc(O)c(OC)c3)cc(/C=C/c3ccc(O)c(OC)c3)nc2=O)cc1 | 17.2%
31 | Cc1ccc2oc(=O)cc(-c3sc(N4CCCCC4)nc3-c3ccccc3)c2c1 | 97.3%
32 | Nc1c2c(nc3ccc(Cl)cc13)CC(c1ccc(O)cc1)CC2=O (centres undefined) | 46.9%
33 | O=C1c2ccccc2C(=Cc2ccccc2)c2ccccc21 | 17.3%
34 | C/C(=N\NC(=O)C(C)SC(C)C(=O)N/N=C(\C)c1cccnc1)c1cccnc1 (centres undefined) | 86.7%
35 | O=C1CCC/C=C\C[C@H]2C=C(Cl)C(=O)/C2=C/C[C@H](CCCCC(F)(F)F)OC(=O)CCC/C=C\C[C@H]2C=C(Cl)C(=O)/C2=C/C[C@H](CCCCC(F)(F)F)O1 | 1.97% [7.5 µM] (active)
36 | O=C1/C(=C\c2ccco2)SC(=S)N1CCc1ccc(O)cc1 | 82.2%
37 | O=C(O)/C(=C/c1ccc(O)cc1)c1ccccc1 | 97.5%
38 | CCCCC/C(=C\c1ccccc1)C1OC(C)C(C)O1 (centres undefined) | 110%
39 | Cc1cc(C=O)c(C)c2c1[nH]c1ccccc12 | 86.1%
